Source: PubChem BioAssay
For some assays here: Measured potencies and affinities stand elsewhere. Calls of active or inactive are those of the source.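 Rule for the calls, unless noted: active = primary screen activator hit with a dose response curve and TRPC4 channel activation at any tested dose; inactive = no activation, no dose response, or not a primary hit.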

Experiments:
[1] = system: TRPC4 beta (transient receptor potential cation channel C4), mouse; assay: activators of mouse TRPC4 channel, confirmation, cell-based, Fluo4 calcium, HEK293 TRPC4beta/mu-opioid, duplicates, 10 µM (AID 2426;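 active = fluorescence ratio normalized to control raised more than 50% in primary screen plus both repeat runs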); details: Fluo4 calcium fluorescence, at 10 µM; hits give high values
[2] = system: transient receptor potential cation channel C4 beta (TRPC4), mouse; assay: activators of mouse TRPC4 channel, confirmation, cell-based, second round, Fluo4, HEK293 TRPC4beta/mu-opioid, 1 µM (AID 2461;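 active = primary screen active and over 50% activation in each of two duplicate runs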); details: Fluo4 calcium fluorescence, at 1 µM; hits give high values
[3] = system: TRPC4 (transient receptor potential cation channel C4 beta), mouse; assay: positive allosteric modulators of mouse TRPC4, confirmation, cell-based, second round, Fluo-4, HEK293 TRPC4beta/mu-opioid, 1 µM (AID 2554;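 active = primary screen hit whose fluorescence ratio, in both repeats, exceeds the weak agonist control mean by 3 SD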); details: DAMGO EC20, Fluo-4 calcium flux, at 1 µM; hits give high values
[4] = system: TRPC4 beta (transient receptor potential cation channel C4), mouse; assay: positive allosteric modulators of mouse TRPC4, confirmation, cell-based, Fluo-4, HEK293 TRPC4beta/mu-opioid (AID 2555;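 active = primary screen hit whose calcium fluorescence ratio, in both repeats, exceeds the weak agonist control mean by 3 SD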); details: DAMGO EC20, Fluo-4 calcium flux, at 10 µM; hits give high values
[5] = target: Short transient receptor potential channel 4 (Mus musculus) (UniProt Q9QUQ5); assay: inhibitors of mouse TRPC4 channel, confirmation, cell-based, Fluo4, HEK293 TRPC4beta/mu-opioid (AID 2636;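 active = calcium signal cut by more than 3 SD below the full-agonist control yet still positive, in both repeats and the earlier primary screen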); details: DAMGO, Fluo4 calcium flux, at 10 µM; hits give high values
[6] = target: Short transient receptor potential channel 4 (Mus musculus) (UniProt Q9QUQ5); assay: inhibitors of mouse TRPC4 channel, confirmation, cell-based, second round, Fluo4, HEK293 TRPC4beta/mu-opioid, 1 µM (AID 2637;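 active = calcium signal ratio cut to more than 3 SD under the fully stimulated control mean yet still positive, in both repeats and the primary screen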); details: Fluo4 calcium flux, DAMGO, at 1 µM; hits give high values
[7] = target: Short transient receptor potential channel 4 (Mus musculus) (UniProt Q9QUQ5); assay: mouse TRPC4 channel activators, dose response, cell-based, HEK293 TRPC4/mu-opioid, Fluo-4 calcium (AID 434937)
[8] = target: Short transient receptor potential channel 4 (Mus musculus) (UniProt Q9QUQ5); assay: TRPC4 positive allosteric modulators, dose response, cell-based, HEK293 TRPC4/mu-opioid, Fluo-4 calcium, EC20 DAMGO (AID 434941;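 active = earlier screen potentiator hit that boosts the TRPC4 ion channel at some dose, with a dose response; inactive = no potentiation, no dose response, or not a prior hit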;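 note: calcium entry triggered by an EC20 dose of DAMGO at the co-expressed mu-opioid receptor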)
[9] = target: Short transient receptor potential channel 4 (Mus musculus) (UniProt Q9QUQ5); assay: mouse TRPC4 channel inhibitors, dose response, cell-based, HEK293 TRPC4/mu-opioid, Fluo-4 calcium (AID 434942;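 active = primary screen inhibitor hit that blocks the TRPC4 channel at some tested dose, yielding a dose curve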)
[10] = target: Short transient receptor potential channel 6 (Mus musculus) (UniProt Q61143); assay: inhibition of mouse TRPC6 channel, confirmation, selectivity assay for TRPC4 inhibitor project, cell-based, HEK293, membrane potential dye, duplicate (AID 434948;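 active = active in primary screen and both duplicates, each dropping signal beyond three positive-control SD with fluorescence still positive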); details: HEK293 TRPC6, membrane potential dye fluorescence, at 10 µM, stimulated with maximal-effect acetylcholine; hits give high values
[11] = target: Short transient receptor potential channel 6 (Mus musculus) (UniProt Q61143); assay: activation of mouse TRPC6 channel, confirmation, selectivity assay for TRPC4 activator project, cell-based, HEK293, membrane potential dye, duplicate (AID 434950;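 active = membrane potential signal rise above negative control mean plus 3 SD in both duplicates, also active in the earlier TRPC4 screen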;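 for activation: 0% = buffer only wells and 100% = acetylcholine maximal-effect wells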); details: HEK293 TRPC6, membrane potential fluorescence, at 10 µM; hits give high values
[12] = target: Short transient receptor potential channel 6 (Mus musculus) (UniProt Q61143); assay: TRPC6 potentiation by TRPC4 potentiator hits, confirmation, selectivity assay for TRPC4 potentiator project, HEK293 cells, membrane potential dye, duplicate (AID 434952;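 active = compound raising the membrane signal above positive-control mean plus 3 SD in both repeats, and a primary screen hit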); details: HEK293 TRPC6, membrane potential dye fluorescence, at 10 µM, maximal acetylcholine added after compound; hits give high values
[13] = target: Short transient receptor potential channel 4 (Mus musculus) (UniProt Q9QUQ5); assay: calcium flux activators in TRPC4/5HT1a cells, counter-screen for TRPC4 activator project, cell-based, second counter screen, HEK293 TRPC4/5HT1a, Fluo-4 (AID 434977;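 active = calcium signal rise above buffer-control mean plus 5 SD in both duplicates, and also a hit in the primary screen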); details: Fluo-4 calcium flux, at 10 µM; hits give high values
[14] = calcium flux inhibitors in TRPC4/5HT1a cells, confirmation, counter-screen for TRPC4 inhibitor project, cell-based, second counter screen, HEK293 TRPC4/5HT1a, Fluo-4 (AID 434978;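 active = primary screen active whose calcium signal fell more than 3 SD beyond the full-serotonin control mean in both duplicate plates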;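 note: serotonin given first at submaximal then at maximal dose after compound preincubation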); details: Fluo-4 calcium flux, at 10 µM, serotonin added to trigger calcium flux; hits give high values
[15] = system: TRPC4 (mouse), co-expressed with 5HT1a in HEK293; assay: calcium flux potentiators in TRPC4/5HT1a cells, confirmation, counter-screen for TRPC4 potentiator project, cell-based, second counter screen, HEK293 TRPC4/5HT1a, Fluo-4 (AID 434979;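 active = signal rise over 3 SD above mean of control wells given weak agonist, in both repeats and first screen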); details: Fluo-4 calcium flux, at 10 µM, serotonin added at its EC20 dose; hits give high values
[16] = calcium flux activation in mu-opioid HEK293 cells, confirmation, counter-screen for TRPC4 activator project, cell-based, HEK293 mu-opioid receptor line (AID 449723;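 active = hit in primary screen, with calcium signal over 5 SD above buffer well mean in both duplicates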;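 note: counter screen cells carry the mu-opioid receptor alone and lack TRPC4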); details: Fluo-4 calcium fluorescence, at 10 µM; hits give high values
[17] = calcium flux enhancement in mu-opioid HEK293 cells, confirmation, counter-screen for TRPC4 allosteric potentiator project, cell-based, HEK293 mu-opioid receptor line (AID 449724;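 active = calcium signal rise more than 3 SD above the low-dose agonist control mean, in both duplicate plates and the primary screen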); details: Fluo-4 calcium flux, at 10 µM, compound added before EC20 DAMGO stimulus; hits give high values

Sequence of Short transient receptor potential channel 4 (Mus musculus) (Q9QUQ5 whole entry, looked up): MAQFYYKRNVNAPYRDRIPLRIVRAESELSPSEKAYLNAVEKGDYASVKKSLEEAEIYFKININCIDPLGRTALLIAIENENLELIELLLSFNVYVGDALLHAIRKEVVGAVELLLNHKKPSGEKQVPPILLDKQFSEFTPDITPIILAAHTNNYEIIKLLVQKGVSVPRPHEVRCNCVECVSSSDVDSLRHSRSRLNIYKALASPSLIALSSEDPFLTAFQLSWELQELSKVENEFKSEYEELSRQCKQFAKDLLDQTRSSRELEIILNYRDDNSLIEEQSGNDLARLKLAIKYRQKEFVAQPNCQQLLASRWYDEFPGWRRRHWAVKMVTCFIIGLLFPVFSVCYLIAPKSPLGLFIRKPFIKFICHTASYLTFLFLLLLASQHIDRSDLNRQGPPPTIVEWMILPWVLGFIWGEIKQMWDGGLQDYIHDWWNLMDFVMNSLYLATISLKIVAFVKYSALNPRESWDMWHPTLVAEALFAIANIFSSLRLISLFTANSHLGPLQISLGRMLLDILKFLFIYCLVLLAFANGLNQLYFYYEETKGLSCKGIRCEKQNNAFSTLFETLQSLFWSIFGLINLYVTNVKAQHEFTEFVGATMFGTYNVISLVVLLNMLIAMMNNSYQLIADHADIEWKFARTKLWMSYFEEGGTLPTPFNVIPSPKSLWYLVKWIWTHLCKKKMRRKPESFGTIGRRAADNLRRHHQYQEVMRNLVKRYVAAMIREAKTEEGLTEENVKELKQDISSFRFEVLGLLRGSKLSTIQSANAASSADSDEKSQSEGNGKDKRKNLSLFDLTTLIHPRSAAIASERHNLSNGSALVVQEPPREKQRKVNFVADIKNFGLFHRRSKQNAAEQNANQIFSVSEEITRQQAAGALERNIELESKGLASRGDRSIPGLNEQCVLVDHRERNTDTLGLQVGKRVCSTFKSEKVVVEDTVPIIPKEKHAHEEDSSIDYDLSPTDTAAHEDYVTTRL
Sequence of Short transient receptor potential channel 6 (Mus musculus) (Q61143 whole entry, looked up): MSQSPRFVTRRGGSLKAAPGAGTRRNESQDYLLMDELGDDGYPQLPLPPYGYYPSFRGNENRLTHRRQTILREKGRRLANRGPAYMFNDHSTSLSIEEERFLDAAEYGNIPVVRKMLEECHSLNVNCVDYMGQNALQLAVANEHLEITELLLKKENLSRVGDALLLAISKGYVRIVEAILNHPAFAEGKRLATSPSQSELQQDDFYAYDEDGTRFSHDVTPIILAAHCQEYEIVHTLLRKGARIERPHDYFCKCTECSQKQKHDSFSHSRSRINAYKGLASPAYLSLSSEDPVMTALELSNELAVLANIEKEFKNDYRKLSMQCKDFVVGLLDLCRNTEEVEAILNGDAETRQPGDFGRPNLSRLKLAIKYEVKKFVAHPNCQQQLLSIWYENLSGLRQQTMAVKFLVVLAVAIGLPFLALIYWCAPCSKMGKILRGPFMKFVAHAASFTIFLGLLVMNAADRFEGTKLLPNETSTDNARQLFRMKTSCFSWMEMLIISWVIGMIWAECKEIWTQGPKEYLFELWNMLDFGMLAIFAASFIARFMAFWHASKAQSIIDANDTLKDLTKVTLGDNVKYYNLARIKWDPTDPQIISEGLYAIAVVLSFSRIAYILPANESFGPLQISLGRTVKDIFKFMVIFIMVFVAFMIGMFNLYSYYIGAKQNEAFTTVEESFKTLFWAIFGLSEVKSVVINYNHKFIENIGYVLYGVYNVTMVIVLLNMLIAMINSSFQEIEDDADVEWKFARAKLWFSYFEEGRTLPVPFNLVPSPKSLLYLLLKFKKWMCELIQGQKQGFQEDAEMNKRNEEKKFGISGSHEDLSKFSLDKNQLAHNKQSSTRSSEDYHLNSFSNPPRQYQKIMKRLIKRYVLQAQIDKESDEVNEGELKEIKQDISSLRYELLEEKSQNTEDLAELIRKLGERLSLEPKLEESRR

O=C(COC(=O)c1ccccn1)Nc1nc(-c2ccccc2)cs1
inactive: outcome [1] | outcome [2] | outcome [3] | outcome [4] | outcome [5] | outcome [6] | outcome [7] | outcome [8] | outcome [9] | outcome [10] | outcome [11] | outcome [12] | outcome [13] | outcome [14] | outcome [15] | outcome [16] | outcome [17]

Cc1cc(=O)oc2cc(NC(=S)NCc3ccccn3)ccc12
inactive: outcome [1] | outcome [2] | outcome [3] | outcome [4] | outcome [5] | outcome [6] | outcome [7] | outcome [8] | outcome [9] | outcome [10] | outcome [11] | outcome [12] | outcome [13] | outcome [14] | outcome [15] | outcome [16] | outcome [17]

COc1ccc(CCNC(=O)Cn2cnc3c(cnn3C(C)(C)C)c2=O)cc1OC
inactive: outcome [1] | outcome [2] | outcome [3] | outcome [4] | outcome [5] | outcome [6] | outcome [7] | outcome [8] | outcome [9] | outcome [10] | outcome [11] | outcome [12] | outcome [13] | outcome [14] | outcome [16] | outcome [17]
active: potentiation [15] 7.92%

CCOP(=O)(OCC)c1nc(-c2ccc(Cl)cc2Cl)oc1N1CCCCC1
active: potentiation [15] 54.2%
inactive: outcome [1] | outcome [2] | outcome [3] | outcome [4] | outcome [5] | outcome [6] | outcome [7] | outcome [8] | outcome [9] | outcome [10] | outcome [11] | outcome [12] | outcome [13] | outcome [14] | outcome [16] | outcome [17]

CCN1C(=O)/C(=C/C=C2\N(CC)c3cc(S(=O)(=O)N(C)C)ccc3N2c2ccccc2)SC1=S
active: potentiation [4] 13% | potentiation [15] 24.9% | activation [17] 996%
inactive: outcome [1] | outcome [2] | outcome [3] | outcome [5] | outcome [6] | outcome [7] | outcome [8] | outcome [9] | outcome [10] | outcome [11] | outcome [12] | outcome [13] | outcome [14] | outcome [16]

CN(C)CCCNC(=O)/C=C/c1ccc(OCc2c(F)cccc2Cl)cc1
inactive: outcome [1] | outcome [2] | outcome [3] | outcome [4] | outcome [5] | outcome [6] | outcome [7] | outcome [8] | outcome [9] | outcome [10] | outcome [11] | outcome [12] | outcome [13] | outcome [14] | outcome [16] | outcome [17]
active: potentiation [15] 16.2%

O=C(COc1ccccc1-c1ccccc1)NCc1ccco1
inactive: outcome [1] | outcome [2] | outcome [3] | outcome [4] | outcome [5] | outcome [6] | outcome [7] | outcome [8] | outcome [9] | outcome [10] | outcome [11] | outcome [12] | outcome [13] | outcome [14] | outcome [15] | outcome [16] | outcome [17]

C=C(C)COc1ccc(-c2[nH]ncc2Oc2ccc(OC)cc2)c(O)c1
inactive: outcome [1] | outcome [2] | outcome [3] | outcome [4] | outcome [5] | outcome [6] | outcome [7] | outcome [8] | outcome [9] | outcome [10] | outcome [11] | outcome [12] | outcome [13] | outcome [14] | outcome [15] | outcome [16] | outcome [17]

CSCC(C)N1CCC(CO)(CCCc2ccccc2)CC1 (configuration not stated)
inactive: outcome [1] | outcome [2] | outcome [3] | outcome [4] | outcome [5] | outcome [6] | outcome [7] | outcome [8] | outcome [9] | outcome [10] | outcome [11] | outcome [12] | outcome [13] | outcome [14] | outcome [15] | outcome [16] | outcome [17]

CCCCN1CCc2c1nc1ccc(Br)cc1c2N
inactive: outcome [1] | outcome [2] | outcome [3] | outcome [4] | outcome [5] | outcome [6] | outcome [7] | outcome [8] | outcome [9] | outcome [10] | outcome [11] | outcome [12] | outcome [13] | outcome [14] | outcome [15] | outcome [16] | outcome [17]

O=C1Cc2ccccc2Sc2c(OCCN3CCCCC3)cccc21
inactive: outcome [1] | outcome [2] | outcome [3] | outcome [4] | outcome [5] | outcome [6] | outcome [7] | outcome [8] | outcome [9] | outcome [10] | outcome [11] | outcome [12] | outcome [13] | outcome [14] | outcome [15] | outcome [16] | outcome [17]

COc1ccc(CN(C2CCCCC2C)S(=O)(=O)c2ccc(S(=O)(=O)N(C)C)cc2)cc1OC (configuration not stated)
active: potentiation [4] 12% | potentiation [15] 5.84%
inactive: outcome [1] | outcome [2] | outcome [3] | outcome [5] | outcome [6] | outcome [7] | outcome [8] | outcome [9] | outcome [10] | outcome [11] | outcome [12] | outcome [13] | outcome [14] | outcome [16] | outcome [17]

Cc1ccc(Cn2c(=N)c(C(=O)NCCN3CCOCC3)cc3c(=O)n4ccccc4nc32)cc1
active: potentiation [4] 31%
inactive: outcome [1] | outcome [2] | outcome [3] | outcome [5] | outcome [6] | outcome [7] | outcome [8] | outcome [9] | outcome [10] | outcome [11] | outcome [12] | outcome [13] | outcome [14] | outcome [15] | outcome [16] | outcome [17]

CC(Oc1ccc(Cl)cc1Cl)C(=O)N(C)c1ccccc1 (configuration not stated)
inactive: outcome [1] | outcome [2] | outcome [3] | outcome [4] | outcome [5] | outcome [6] | outcome [7] | outcome [8] | outcome [9] | outcome [10] | outcome [11] | outcome [12] | outcome [13] | outcome [14] | outcome [15] | outcome [16] | outcome [17]

Cc1ccc(C)c(N(CC(=O)NC2CCCC2)C(=O)c2csnn2)c1
active: activation [11] 30%
inactive: outcome [1] | outcome [2] | outcome [3] | outcome [4] | outcome [5] | outcome [6] | outcome [7] | outcome [8] | outcome [9] | outcome [10] | outcome [12] | outcome [13] | outcome [14] | outcome [15] | outcome [16] | outcome [17]

O=C(CCN1CCN(Cc2ccccc2)CC1)Nc1cccc(Br)c1
active: potentiation [3] 21%
inactive: outcome [1] | outcome [2] | outcome [4] | outcome [5] | outcome [6] | outcome [7] | outcome [8] | outcome [9] | outcome [10] | outcome [11] | outcome [12] | outcome [13] | outcome [14] | outcome [15] | outcome [16] | outcome [17]
